# Hits are enriched below; roughly 12% of the tested compounds scored in any of these assays.
# JMJD2A Tudor = inhibitors of human JMJD2A Tudor domain; AlphaScreen JMJD2A-Tudor / H3K4me3 peptide binding; 4.4% of 390,000 active; Potency, µM (highest dose often 114 µM), actives largely listed as inhibitors; AID 504339; O75164; note: nearly all actives have a fitted effect of over 50% in size
# G9a block = G9a (human) methyltransferase inhibition; Q96KQ7; G9a H3K9 monomethylation, AlphaScreen, 2 h; Potency, µM (titrated, usually from 102 µM), usual class: inhibitors; 8.8% of 350,000 active; note: nearly all actives have a fitted effect of over 75% in size
#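 Compounds were preincubated with 20 nM G9a for 15 min, after which biotinylated H3K9 peptide (500 nM) and SAM (20 uM) started a 2 h room-temperature reaction. Monomethylated product was quantified by antibody-based AlphaScreen chemiluminescence.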
# Sfp inh = blocks B. subtilis Sfp PPTase activity; Biochemical Sfp PPTase activity, qHTS; Potency, µM, hits mostly inhibitors; 3.5% of 310,000 active; AID 1490;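 note: the enzyme is Sfp with the accession as filed and its product quenches rhodamine fluorescence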
#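 Sfp 15 nM + cpd, 15 min RT; start w/ rhodamine-CoA 5 uM, BHQ-2-YbbR 12.5 uM (final); 50 mM Hepes pH 7.6, 10 mM MgCl2, 0.01% NP-40, 0.01% BSA; read 525/598 nm at 0 and 30 min.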
# BAZ2B inh = BAZ2B (human) inhibition; AID 504333; 4.4% of 360,000 active; Potency, µM (highest dose often 114 µM), most hits filed as inhibitors; AlphaScreen BAZ2B-H3K14Ac peptide displacement; note: nearly all actives have a fitted effect of over 60% in size
#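 In this displacement format the biotinylated H3(5-23) peptide acetylated at Lys14 serves as ligand at 50 nM, with BAZ2B at 50 nM in PBS pH 7.4 containing 0.01% Tween-20. Donor and acceptor beads are 10 ug/mL final.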
# HP1b chromo inh = blocks HP1-beta chromodomain binding to methylated histone tails; Potency, µM (highest dose often 114 µM), usual class: inhibitors; 0.56% of 390,000 active; AID 540317; AlphaScreen HP1-beta / biotin-H3K9me3 peptide binding; P83916; note: nearly all actives have a fitted effect of over 70% in size
#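 HP1-beta protein (50 nM final) preincubated 30 min at room temperature with biotinylated H3(1-18)K9me3 peptide (50 nM) in PBS pH 7.4, 0.01% Tween-20, then compound added for 30 min. AlphaScreen streptavidin donor/nickel chelate acceptor beads (10 ug/mL final), 30 min dark, luminescence read.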
# L3MBTL1 block = blocks human L3MBTL1; Q9Y468; AlphaScreen L3MBTL1–H3K9me1 peptide binding; Potency, µM (highest dose often 57.1 µM), most hits filed as inhibitors; 0.66% of 230,000 active; AID 485360; note: nearly all actives have a fitted effect of over 60% in size
#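 L3MBTL1 50 nM + b-AHA-H3(1-15)K9me1 75 nM, 30 min RT; compound added, 30 min RT; streptavidin donor/Ni-chelate acceptor beads 10 ug/mL each final, 30 min RT dark; AlphaScreen read.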
# A number is an active result; i = inactive; ? = inconclusive; nt = not tested or not shown; [ ] = dose if it differs, or a comment. Calls come from the whole dose curve; as a rule, active = well fitted curve in the direction sought with a large enough effect; inconclusive = small, poorly fitted or top-dose-only effect, or another doubt; inactive = no such curve, though single readings can be large; an effect the other way counts as inactive or inconclusive.
SMILES,JMJD2A Tudor,G9a block,Sfp inh,BAZ2B inh,HP1b chromo inh,L3MBTL1 block
NC(N)=NCC1COc2ccccc2O1 (centres undefined),nt,i[12.7 µM],i,nt,nt,nt
Cc1ccccc1NC(=O)c1c(C)[nH]c(=S)c(C#N)c1-c1ccc(Cl)cc1,i,?,i,i,i,i
COc1ccc(NC(=O)N2CCC3(CC2)CCN(C(=O)c2cccn2C)CC3)cc1,nt,i[12.7 µM],i,nt,nt,nt
COc1ccc(-n2c(=S)[nH]c3cc(C(=O)NCCCN4CCCC4=O)ccc3c2=O)c(OC)c1,14µM,32µM,i,i,i,nt
Cc1cc(NCCCn2ccnc2)n2nc(-c3ccc(Cl)cc3)cc2n1,?,nt,i,45µM,i,i
COc1cc(CN(C)Cc2cccc3ccccc23)cc([N+](=O)[O-])c1O,?,70.8µM,i,?,i,i
Oc1cccc(/C=N/NC(=S)Nc2cccnc2)c1O,20µM,11.2µM,?,5.62µM,i,3.98µM
CC(C)Oc1ccc(CNC(=O)c2ccc(CN3CC(=O)N4CCCCC4C3=O)cc2)cc1 (centres undefined),i,i,nt,i,i,nt
CCOc1cc(/C=N/Nc2nnc(C)n2N)ccc1OC(C)=O,i,45µM,?,i,i,nt
COC(=O)c1sc(N2C(=O)C(O)=C(C(=O)c3ccc(C)o3)C2c2cccs2)nc1C (centres undefined),?,10µM,?,i,i,nt
Cc1nnc(SCC(=O)c2ccc([N+](=O)[O-])cc2)s1,i,i,50µM,i,i,i
COc1ccc(-c2cc(C(=O)Nc3ccc(C#N)cc3)no2)cc1,i,i,nt,i,i,nt
O=c1oc2ccccc2c2c1C1O[C@](c3ccsc3)(Cc3c1ccc1ccccc31)O2,nt,nt,i,?,nt,nt
O=C(CCCCn1c(=O)[nH]c2ccsc2c1=O)N1CCN(c2cccc(C(F)(F)F)c2)CC1,i,i,nt,i,i,nt
C[C@@H](Cc1cccc(C(F)(F)F)c1)NCCOC(=O)c1ccccc1,nt,i[21.5 µM],i,nt,nt,nt
CCOC(=O)c1cc2sccc2n1CC(=O)N1CCCc2ccccc21,i,i[12.7 µM],i,i,i,i
O=C(N=Nc1c(O)n(Cc2ccccc2)c2ccccc12)c1ccncc1,i,nt,i,35µM,i,?
CN(C)CCCOc1cccc(Oc2ccccc2)c1,56µM,14µM,i,?,?,i
COc1ccc(S(=O)(=O)N2CCN(Cc3cccc(Cl)c3)CC2)cc1,i,i,i,i,i,nt
Cc1cccc(-c2nc3cc(NC(=O)c4ccc(OCC(C)C)cc4)ccc3o2)c1,i,i,nt,i,i,nt
Clc1ccccc1OCCCCN1CCNCC1,3.2µM,nt,?,28µM,?,i
Cc1cc(C)c[n+](CC(=O)c2ccc(NC(=O)c3ccccc3)cc2)c1,i,nt,i,i,i,i
CCc1cccc(NC(=O)Cn2nc(C)c3sc4ccccc4c3c2=O)c1,i,?,nt,i,i,nt
CCN(c1ccc(NC(=O)COC(=O)/C=C/c2cccs2)cc1)C(C)C,22µM,8.9µM,i,18µM,35µM,i
Cc1ccccc1C(=O)Nc1nnc(S(=O)(=O)N(C)Cc2ccco2)s1,i,?,45µM,i,i,nt
O=C(CSc1nnc(-c2ccccc2O)n1-c1ccccc1)Nc1cccc(C(=O)O)c1,i,50.1µM,i,?,i,i
COc1cc([N+](=O)[O-])cc(/C=N/N(CCC#N)C(C)=O)c1O,i,44.7µM,i,?,i,i
COc1ccc(C(C#N)=C2C=CC(=NO)C(C)=C2Cl)cc1,8.9µM,nt,nt,nt,?,nt
CCOc1ccc(-c2cccc(NS(=O)(=O)c3cc([N+](=O)[O-])ccc3Cl)c2)nn1,i,50.1µM,nt,?,i,i
